Results published in ChEMBL document CHEMBL3988442, “University of Dundee, Small-Polar-MMV Screening Library” (2021).

Molecular target: T1, Methionyl-tRNA synthetase, putative (Leishmania donovani (strain BPK282A1)) (UniProt E9BF75)
T1 sequence (whole entry): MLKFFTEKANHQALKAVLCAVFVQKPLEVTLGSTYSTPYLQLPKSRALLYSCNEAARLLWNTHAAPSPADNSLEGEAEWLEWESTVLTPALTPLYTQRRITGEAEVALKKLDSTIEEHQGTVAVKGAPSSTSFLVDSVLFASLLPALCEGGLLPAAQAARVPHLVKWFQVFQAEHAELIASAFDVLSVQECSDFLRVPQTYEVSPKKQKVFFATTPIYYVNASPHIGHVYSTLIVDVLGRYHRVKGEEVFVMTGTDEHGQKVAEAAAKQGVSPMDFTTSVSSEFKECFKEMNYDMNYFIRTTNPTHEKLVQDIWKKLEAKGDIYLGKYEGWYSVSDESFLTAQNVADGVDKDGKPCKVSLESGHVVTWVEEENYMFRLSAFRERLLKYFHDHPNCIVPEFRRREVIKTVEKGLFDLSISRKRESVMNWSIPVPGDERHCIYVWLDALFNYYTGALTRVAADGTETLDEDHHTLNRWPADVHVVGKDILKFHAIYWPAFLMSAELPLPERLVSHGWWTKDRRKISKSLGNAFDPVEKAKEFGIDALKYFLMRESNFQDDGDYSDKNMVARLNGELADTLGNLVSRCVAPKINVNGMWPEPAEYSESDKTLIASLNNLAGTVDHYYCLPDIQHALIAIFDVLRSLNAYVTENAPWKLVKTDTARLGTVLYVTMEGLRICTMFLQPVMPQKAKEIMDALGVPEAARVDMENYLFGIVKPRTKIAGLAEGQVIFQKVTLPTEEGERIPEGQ
Assay: Leishmania donovani Methionine tRNA synthetase (LdMetRS):v7. Dose response assay
Type: functional
Set-up: conc 80 nM, time 150 minutes

## Nc1noc2ccc(-c3cnc4ccc(NCc5ccccn5)nn34)cc12
MAX_EFFECT 7.291666667
  PXC50: < 4
MAX_EFFECT 11.84210526
  PXC50: < 4

## Cc1nc(N[C@@H](CC(C)C)C(=O)O)c2c3c(sc2n1)CCCC3
MAX_EFFECT 23.93617021
  PXC50: < 4
MAX_EFFECT 24.87046632
  PXC50: < 4

## CCc1cc2c(NC(C(=O)O)C(C)C)nc(C)nc2s1 (stereo not drawn)
MAX_EFFECT 5.866666667
  PXC50: < 4
MAX_EFFECT 8.994708995
  PXC50: < 4

## CCNC(=O)C1CCCN(c2nc(C)nc3sc4c(c23)CCC4)C1 (stereo not drawn)
MAX_EFFECT 7.25388601
  PXC50: < 4
MAX_EFFECT 9.574468085
  PXC50: < 4

## CC(C)C[C@H](N)COc1ccccc1C(=O)c1ccccc1
MAX_EFFECT 1.863354037
  PXC50: < 4
MAX_EFFECT -0.213219616
  PXC50: < 4

## Clc1cc(Cl)c2c(c1)NCCC2
MAX_EFFECT 10.1511879
  PXC50: < 3
MAX_EFFECT 15.01901141
  PXC50: < 3

## O=C(c1ccccc1)C1CCN(c2cncc(-n3cccn3)n2)CC1
MAX_EFFECT 17.57719715
  PXC50: < 4
MAX_EFFECT 27.64084507
  PXC50: < 4

## FC1(F)CCN(Cc2ccncc2)CC12CCN(c1cnccn1)C2 (stereo not drawn)
MAX_EFFECT 2.721088435
  PXC50: < 4
MAX_EFFECT 15.70093458
  PXC50: < 4

## O=C(c1c[nH]cn1)N1CCC(F)(F)C2(CCN(c3cnccn3)C2)C1 (stereo not drawn)
MAX_EFFECT 1.584507042
  PXC50: < 4
MAX_EFFECT 3.800475059
  PXC50: < 4

## COCCNc1nc(-n2nc(C)cc2C)nc2sccc12
BOTTOM 2.201340626, HILLSLOPE 2.387703954, MAX_EFFECT 53.50877193, TOP 100.0
  PXC50: 4.03
MAX_EFFECT 36.45833333
  PXC50: < 4

## CC[C@H](C)[C@H](Nc1nc(C)nc2sc3c(c12)CCCC3)C(=O)O
MAX_EFFECT 21.80851064
  PXC50: < 4
MAX_EFFECT 23.31606218
  PXC50: < 4

## OCc1ccc(Cl)cc1Cl
MAX_EFFECT 13.11787072
  PXC50: < 3
MAX_EFFECT 18.35853132
  PXC50: < 3

## Cc1nc(N(C)C)c2c3c(sc2n1)CCCC3
MAX_EFFECT 4.166666667
  PXC50: < 4
MAX_EFFECT 4.385964912
  PXC50: < 4

## Cc1ccc(N2CCC3(CN(Cc4cccs4)CCC3(F)F)C2)nn1 (stereo not drawn)
MAX_EFFECT 4.988662132
  PXC50: < 4
MAX_EFFECT 10.8411215
  PXC50: < 4

## Nc1cc(C(=O)O)c(Cl)cc1Cl
MAX_EFFECT 6.695464363
  PXC50: < 3
MAX_EFFECT 9.69581749
  PXC50: < 3

## CS(=O)(=O)N1CCN(c2ccc3ccc(C(=O)NC4CCCC4)nn23)CC1
MAX_EFFECT 4.387568556
  PXC50: < 4
MAX_EFFECT 8.612440191
  PXC50: < 4

## CCNc1nc(CC)nc2sc(CC)cc12
MAX_EFFECT 7.537688442
  PXC50: < 4
MAX_EFFECT 11.05651106
  PXC50: < 4

## Cc1nc(NCCCC(=O)O)c2c3c(sc2n1)CCCC3
MAX_EFFECT 9.823677582
  PXC50: < 4
MAX_EFFECT 10.43256997
  PXC50: < 4

## COCCNc1nc(-c2cccnc2)nc2sc3c(c12)CCCC3
MAX_EFFECT 11.84210526
  PXC50: < 4
MAX_EFFECT 12.5
  PXC50: < 4

## CC(C)C[C@H](N)COc1ccc(OC(F)(F)F)c(F)c1
MAX_EFFECT 10.87420043
  PXC50: < 4
MAX_EFFECT 10.97308489
  PXC50: < 4

## COC(=O)c1sc2nc(C)nc(NCc3cccnc3)c2c1C
MAX_EFFECT 10.38251366
  PXC50: < 4
MAX_EFFECT 11.22994652
  PXC50: < 4

## Cc1nc(N2CCN(CCO)CC2)c2c(-c3ccccc3)csc2n1
MAX_EFFECT 6.12244898
  PXC50: < 4
MAX_EFFECT 9.848484848
  PXC50: < 4

## Cc1nc(N2CCNC(=O)CC2)c2c(CC(C)C)csc2n1
MAX_EFFECT 6.557377049
  PXC50: < 4
MAX_EFFECT 9.625668449
  PXC50: < 4

## N[C@@H]1CCOc2c(Cl)cc(Cl)cc21
MAX_EFFECT 3.676470588
  PXC50: < 2.7
MAX_EFFECT 16.70480549
  PXC50: < 2.7

## COc1ccc(-c2cc(C(F)(F)F)nc(N3CCN(C)CC3)n2)cc1
MAX_EFFECT 16.41414141
  PXC50: < 4
MAX_EFFECT 20.40816327
  PXC50: < 4

## CCNc1cc(-c2ccccn2)nc(Nc2ccc(OC)cc2)n1
MAX_EFFECT 22.3255814
  PXC50: < 4
MAX_EFFECT 23.54312354
  PXC50: < 4

## Cc1sc2nc(CN3CCOCC3)nc(NCCO)c2c1C
MAX_EFFECT 7.650273224
  PXC50: < 4
MAX_EFFECT 8.021390374
  PXC50: < 4

## Cc1cc2c(N3CCCC3)nc(-c3cccnc3)nc2s1
MAX_EFFECT 8.196721311
  PXC50: < 4
MAX_EFFECT 10.16042781
  PXC50: < 4

## Cc1ccc(-c2cc(C(F)(F)F)nc(NCCN(C)C)n2)cc1
MAX_EFFECT 8.163265306
  PXC50: < 4
MAX_EFFECT 8.333333333
  PXC50: < 4
